Assay [1] is described as follows: ATG_CRE_CIS: Attagene CIS-FACTORIAL HepG2 Assay for human cAMP Responsive Element (CRE) binding protein 3 (AID 2282926). To be noted: HepG2 CRE cis-reporter, Attagene multiplexed mRNA; actives raise or lower the signal. The method in brief:
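Induced reporter mRNA from a CRE cis element, measured in HepG2 among many multiplexed units at 24 h. Detection used RT-PCR plus capillary electrophoresis of fluorescent fragments; DMSO served as negative control.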

Assay [2] has as its target CCAAT/enhancer-binding protein beta (Homo sapiens) (UniProt P17676). Kind of assay: ATG_C_EBP_CIS: Attagene CIS-FACTORIAL HepG2 Assay for human CCAAT/Enhancer Binding Protein (C/EBP) beta (AID 2282927). To be noted: HepG2 Attagene cis-factorial transcription factor reporter; actives raise or lower the signal. The method in brief:
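Endogenous C/EBPb-driven reporter transcripts measured in transfected human HepG2 cells at 24 h via RT-PCR and capillary electrophoresis of labelled fragments. Activity fitted in both directions relative to DMSO baseline.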

A short description of assay [3]: ATG_CMV_CIS: Attagene CIS-FACTORIAL HepG2 Assay for human CMV (Internal Marker) (AID 2282928).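 Also: endpoint acts as a background internal control marker rather than a target.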 As to conditions: HepG2 CMV promoter reporter, transcription factor profiling; actives raise or lower the signal. Put shortly: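 Fluorescence intensity of RT-PCR-derived reporter fragments, resolved by capillary electrophoresis, gives the signal. HepG2 liver cells bearing transfected cis-element reporters were treated 24 h; activity in either direction was fit relative to DMSO-treated controls.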

A short description of assay [4]: ATG_DR4_LXR_CIS: Attagene CIS-FACTORIAL HepG2 Assay for human Liver X Receptor (LXR), DR4 submotif (AID 2282929). As to conditions: HepG2 Attagene DR4 cis-reporter, mRNA transcription; actives raise or lower the signal. The method in brief: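 Readout: reporter transcript fluorescence after RT-PCR and capillary electrophoresis, fitted bidirectionally against DMSO controls. Human HepG2 liver cells carried transiently transfected multiplexed reporter constructs; endogenous transcription factor activity measured 24 h post-dosing.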

The target of assay [5] is Aryl hydrocarbon receptor (Homo sapiens) (UniProt P35869). Kind of assay: ATG_Ahr_CIS: Attagene CIS-FACTORIAL HepG2 Assay for human Aryl Hydrocarbon Receptor (Ahr) (AID 2282930). To be noted: HepG2 AhR cis-factorial reporter transcription; actives raise or lower the signal. Put shortly:
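Reporter mRNA levels, quantified by RT-PCR and fluorescent capillary electrophoresis, reflect endogenous AhR transcriptional activity in HepG2 cells carrying transfected cis-promoter reporter constructs. Readout at 24 h post-dose; gain or loss fitted against DMSO baseline.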

Assay [6] can be described thus: ATG_AP_1_CIS: Attagene CIS-FACTORIAL HepG2 Assay for human Activator Protein 1 (AP-1) (AID 2282931). To be noted: HepG2 Attagene cis-factorial AP-1 reporter mRNA; actives raise or lower the signal. Put shortly: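 Reporter transcripts were measured 24 h after dosing by RT-PCR and capillary electrophoresis of fluorescent fragments. Cells: HepG2 carrying transfected cis-regulated reporter constructs reading endogenous factor activity. Gain or loss fitted against DMSO.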

The nature of assay [7]: ATG_AP_2_CIS: Attagene CIS-FACTORIAL HepG2 Assay for human Activator Protein 2 (AP-2) (AID 2282932). As to conditions: HepG2 AP-2 cis-reporter, Attagene transcription factor profiling; actives raise or lower the signal. The method in brief: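 Endogenous transcription factor activity is reported through transfected multiplex reporter constructs in HepG2, after 24 h of compound exposure. Transcripts were quantified by RT-PCR and capillary electrophoresis of fluorescent fragments. Bidirectional fit against DMSO.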

A short description of assay [8]: ATG_BRE_CIS: Attagene CIS-FACTORIAL HepG2 Assay for human Bone Morphogenetic Protein (BMP) Response Element (BRE) (AID 2282933). To be noted: HepG2 BMP response element reporter, Attagene transcription factor profiling; actives raise or lower the signal. The method in brief: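 Multiplexed cis-reporter assay, HepG2, 24 h exposure. mRNA from reporter units quantified via RT-PCR/CE; DMSO baseline; bidirectional curve fit.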

Assay [9] concerns the target Retinoic acid receptor alpha (Homo sapiens) (UniProt P10276). Nature of the assay: ATG_DR5_RAR_CIS: Attagene CIS-FACTORIAL HepG2 Assay for human Retinoic Acid Receptor Alpha (RARE), DR5 submotif (AID 2282934). To be noted: HepG2 Attagene cis-factorial RARE DR5 reporter, mRNA; actives raise or lower the signal. Put shortly:
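Reporter transcripts from a DR5-regulated unit, measured via RT-PCR plus capillary electrophoresis, reflect endogenous RAR activity in transiently transfected human HepG2 liver cells. Exposure lasted 24 h; gain or loss of signal scored against DMSO.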

Assay [10] concerns the target Transcription factor E2F1 (Homo sapiens) (UniProt Q01094). Kind of assay: ATG_E2F_CIS: Attagene CIS-FACTORIAL HepG2 Assay for human E2F Transcription Factor 1 (AID 2282935). As to conditions: HepG2 Attagene cis-reporter, E2F reporter RNA transcripts; actives raise or lower the signal. The method in brief:
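Gain or loss of reporter transcript, fitted against DMSO, reflects E2F1-driven transcription. Transiently transfected HepG2 dosed 24 h before RNA isolation. Quantified by fluorescent RT-PCR products separated by capillary electrophoresis.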

Assay [11] is described as follows: ATG_E_Box_CIS: Attagene CIS-FACTORIAL HepG2 Assay for human Enhancer Box (E-box) (AID 2282936). To be noted: HepG2 E-box cis-reporter transcription, actives raise or lower the signal. Put shortly: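 E-box-driven reporter transcripts measured in transiently transfected HepG2 after 24 h exposure: RNA reverse-transcribed, PCR-amplified, fluorescently labelled, digested and resolved by capillary electrophoresis. Gain or loss relative to DMSO.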

Assay [12] is described as follows: ATG_M_61_CIS: Attagene CIS-FACTORIAL HepG2 Assay for M61 Transcription Factor (Internal Marker) (AID 2282937). To be noted: HepG2 Attagene CIS-FACTORIAL M61 internal marker reporter; actives raise or lower the signal. Put shortly:
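Readout: fluorescent reporter mRNA fragments resolved by capillary electrophoresis after RT-PCR. Transiently transfected human HepG2 cells carried MRTU constructs reporting endogenous TF activity; 24 h chemical exposure; gain or loss of signal fitted relative to DMSO.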

The nature of assay [13]: ATG_M_19_CIS: Attagene CIS-FACTORIAL HepG2 Assay for M19 Transcription Factor (Internal Marker) (AID 2282939). To be noted: HepG2 Attagene CIS-FACTORIAL M19 internal marker reporter; actives raise or lower the signal. The method in brief: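 Signals come from fluorescence of labelled reporter-specific PCR fragments resolved by capillary electrophoresis, following 24 h treatment of HepG2 cells transfected with cis-promoter reporter units; activity was fitted in both directions relative to DMSO.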

The nature of assay [14]: ATG_ERE_CIS: Attagene CIS-FACTORIAL HepG2 Assay for Estrogen Response Element (ERE) (AID 2282940). As to conditions: HepG2 ERE cis-reporter, Attagene RNA transcript; actives raise or lower the signal. The method in brief: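 Fluorescence of capillary-separated, FAM-labelled reporter cDNA fragments indicates reporter mRNA levels in HepG2 cells exposed to chemicals for 24 h. Transient transfection with cis-regulated units; data fitted in both directions against DMSO.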

Assay [15] is described as follows: ATG_Ets_CIS: Attagene CIS-FACTORIAL HepG2 Assay for human Erythroblast Transformation Specific (ETS) (AID 2282941). To be noted: HepG2 ETS cis-reporter transcription, actives raise or lower the signal. Put shortly:
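Multiplexed reporter transcript profiling: HepG2, 24 h treatment, total RNA to cDNA, PCR, 6-FAM labelling, HpaI cut, capillary electrophoresis. Gain- or loss-of-signal fitted against DMSO.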

The target of assay [16] is Hepatocyte nuclear factor 3-beta (Homo sapiens) (UniProt Q9Y261). Kind of assay: ATG_FoxA2_CIS: Attagene CIS-FACTORIAL HepG2 Assay for human Forkhead box A2 (FOXA2) (AID 2282942). As to conditions: HepG2 cis-reporter transcription factor activity, 24 h; actives raise or lower the signal. Put shortly:
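Readout: fluorescent reporter transcripts resolved by capillary electrophoresis after RT-PCR. Transiently transfected HepG2, 24 h compound exposure, endogenous TF activity at cis promoter elements. Gain or loss of signal fitted relative to DMSO.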

The nature of assay [17]: ATG_FoxO_CIS: Attagene CIS-FACTORIAL HepG2 Assay for human Forkhead box O (FoxO) (AID 2282943). As to conditions: HepG2 Attagene cis-reporter, FoxO element, mRNA; actives raise or lower the signal. The method in brief:
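Endogenous transcription factor activity read from multiplexed cis-promoter reporter transcripts in transiently transfected HepG2, 24 h after dosing. Reporter RNA measured via RT-PCR plus capillary electrophoresis of FAM-labeled products; gain or loss relative to DMSO.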

Assay [18] can be described thus: ATG_GLI_CIS: Attagene CIS-FACTORIAL HepG2 Assay for human Zinc Finger Protein GLI1 (AID 2282945). To be noted: HepG2, Attagene cis-factorial reporter mRNA, GLI element; actives raise or lower the signal. The method in brief:
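Bidirectional curve fits relative to DMSO, using reporter mRNA levels from RT-PCR plus capillary electrophoresis. Cells were HepG2 transiently carrying cis-regulated reporter constructs, harvested 24 h after dosing.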

Assay [19] in a line: ATG_GATA_CIS: Attagene CIS-FACTORIAL HepG2 Assay for human GATA Binding Protein (AID 2282944). As to conditions: HepG2 GATA cis-element reporter, Attagene multiplex mRNA; actives raise or lower the signal. The method in brief: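 After transfecting HepG2 cells with multiple cis-regulated reporter units, chemicals are dosed for 24 h; isolated RNA undergoes RT-PCR and fluorescent labeling before capillary electrophoresis, with activity expressed against DMSO.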

Assay [20] can be described thus: ATG_EGR_CIS: Attagene CIS-FACTORIAL HepG2 Assay for human Early Growth Response 1 (EGR1) (AID 2282938). To be noted: HepG2 Attagene CIS-FACTORIAL EGR reporter mRNA; actives raise or lower the signal. The method in brief:
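Read-out: fluorescent reporter-mRNA fragments resolved by capillary electrophoresis after RT-PCR, 24 h post-dose in transiently transfected HepG2. Endogenous transcription-factor activity reported via cis-element-regulated reporter units; gain or loss fitted relative to DMSO.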

SMILES strings stand for the structures. Activity calls are given as the source filed them. The calls were made as follows: active = hit-call score of the fitted dose curve at least 0.9, where 1 is the maximum; inactive = score below 0.9.

Sequence of Hepatocyte nuclear factor 3-beta (Homo sapiens) (Q9Y261 whole entry, looked up): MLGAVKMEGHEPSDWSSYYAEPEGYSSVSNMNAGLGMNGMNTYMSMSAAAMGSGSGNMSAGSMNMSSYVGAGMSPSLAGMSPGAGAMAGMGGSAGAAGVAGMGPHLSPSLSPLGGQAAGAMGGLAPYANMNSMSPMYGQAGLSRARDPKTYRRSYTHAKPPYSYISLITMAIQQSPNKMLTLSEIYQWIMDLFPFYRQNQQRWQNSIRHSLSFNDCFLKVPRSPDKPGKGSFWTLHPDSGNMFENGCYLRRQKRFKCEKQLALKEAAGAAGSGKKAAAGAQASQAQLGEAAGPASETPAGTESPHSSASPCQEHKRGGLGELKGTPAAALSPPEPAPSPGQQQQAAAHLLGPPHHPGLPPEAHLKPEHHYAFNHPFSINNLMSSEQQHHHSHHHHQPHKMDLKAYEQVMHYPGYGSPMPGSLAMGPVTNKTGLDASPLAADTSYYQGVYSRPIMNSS
Sequence of CCAAT/enhancer-binding protein beta (Homo sapiens) (P17676 whole entry, looked up, the tested form may be a part): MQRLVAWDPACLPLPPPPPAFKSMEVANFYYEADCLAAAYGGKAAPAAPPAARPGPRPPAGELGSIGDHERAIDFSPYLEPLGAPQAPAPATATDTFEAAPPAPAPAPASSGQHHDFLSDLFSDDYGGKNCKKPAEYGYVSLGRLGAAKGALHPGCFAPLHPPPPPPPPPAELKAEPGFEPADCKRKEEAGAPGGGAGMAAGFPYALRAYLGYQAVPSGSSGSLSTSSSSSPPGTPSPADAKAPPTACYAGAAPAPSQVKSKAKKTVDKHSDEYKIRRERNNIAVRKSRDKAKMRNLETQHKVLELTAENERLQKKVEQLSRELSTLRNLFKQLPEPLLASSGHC
Sequence of Aryl hydrocarbon receptor (Homo sapiens) (P35869 whole entry, looked up): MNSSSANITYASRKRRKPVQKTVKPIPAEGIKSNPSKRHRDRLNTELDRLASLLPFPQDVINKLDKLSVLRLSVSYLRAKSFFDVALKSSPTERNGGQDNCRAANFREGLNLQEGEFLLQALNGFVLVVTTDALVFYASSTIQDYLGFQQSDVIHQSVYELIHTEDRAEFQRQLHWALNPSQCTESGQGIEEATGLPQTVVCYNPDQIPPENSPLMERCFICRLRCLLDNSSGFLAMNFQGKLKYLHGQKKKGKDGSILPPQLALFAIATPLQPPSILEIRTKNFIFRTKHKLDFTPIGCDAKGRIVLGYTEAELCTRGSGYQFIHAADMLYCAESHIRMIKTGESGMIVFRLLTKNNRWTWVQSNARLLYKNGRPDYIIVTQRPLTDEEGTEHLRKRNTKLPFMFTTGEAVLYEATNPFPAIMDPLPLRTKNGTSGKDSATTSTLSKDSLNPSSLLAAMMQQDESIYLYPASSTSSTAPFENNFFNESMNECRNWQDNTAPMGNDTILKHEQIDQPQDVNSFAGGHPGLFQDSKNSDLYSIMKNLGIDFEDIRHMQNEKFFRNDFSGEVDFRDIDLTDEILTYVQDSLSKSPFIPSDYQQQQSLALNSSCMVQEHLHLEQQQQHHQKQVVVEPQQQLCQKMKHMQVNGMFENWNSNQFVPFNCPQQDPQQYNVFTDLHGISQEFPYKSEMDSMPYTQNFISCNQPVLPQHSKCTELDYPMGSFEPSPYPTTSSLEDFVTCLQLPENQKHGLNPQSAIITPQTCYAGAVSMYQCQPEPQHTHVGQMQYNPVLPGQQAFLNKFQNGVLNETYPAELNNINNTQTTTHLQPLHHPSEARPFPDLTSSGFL
Sequence of Retinoic acid receptor alpha (Homo sapiens) (P10276 whole entry, looked up): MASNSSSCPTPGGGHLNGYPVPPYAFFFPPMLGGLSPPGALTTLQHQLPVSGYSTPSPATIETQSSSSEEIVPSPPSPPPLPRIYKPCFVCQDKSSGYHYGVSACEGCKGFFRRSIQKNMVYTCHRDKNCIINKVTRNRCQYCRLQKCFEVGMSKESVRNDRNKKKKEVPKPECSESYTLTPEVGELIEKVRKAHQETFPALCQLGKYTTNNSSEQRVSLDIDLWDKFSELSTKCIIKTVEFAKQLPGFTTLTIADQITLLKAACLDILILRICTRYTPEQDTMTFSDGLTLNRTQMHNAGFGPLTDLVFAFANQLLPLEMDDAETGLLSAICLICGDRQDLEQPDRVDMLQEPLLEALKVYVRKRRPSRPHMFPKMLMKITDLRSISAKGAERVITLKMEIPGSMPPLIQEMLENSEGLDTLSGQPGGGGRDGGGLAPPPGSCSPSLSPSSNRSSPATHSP
Sequence of Transcription factor E2F1 (Homo sapiens) (Q01094 whole entry, looked up): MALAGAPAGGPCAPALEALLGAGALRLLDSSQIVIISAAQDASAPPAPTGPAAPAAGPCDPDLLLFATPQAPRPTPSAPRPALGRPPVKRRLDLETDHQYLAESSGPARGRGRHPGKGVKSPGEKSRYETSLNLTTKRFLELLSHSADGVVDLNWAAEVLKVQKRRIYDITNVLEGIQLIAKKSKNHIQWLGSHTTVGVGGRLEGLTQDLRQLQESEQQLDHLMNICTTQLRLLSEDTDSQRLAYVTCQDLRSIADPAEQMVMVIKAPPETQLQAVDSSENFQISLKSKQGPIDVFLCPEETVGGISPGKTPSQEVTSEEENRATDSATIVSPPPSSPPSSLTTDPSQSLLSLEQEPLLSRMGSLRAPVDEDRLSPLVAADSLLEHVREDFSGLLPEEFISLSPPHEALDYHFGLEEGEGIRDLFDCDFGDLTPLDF

In the case of `CC(C)C1=CC2=CC[C@@H]3[C@](C)(CCC[C@@]3(C)C(=O)O)[C@H]2CC1`, the molecule was called inactive in assay [1], in assay [2], in assay [7], in assay [8], in assay [9] and in assay [10]. Further, the outcome in assay [11], in assay [12], in assay [13], in assay [14], in [15] and in assay [16] was inactive. In addition, the call in assay [17] and in assay [18] was inactive. Moreover, the AC50 (usually the midpoint of the concentration-response curve, whichever way the signal moves) in [3] is 135 µM (active); in assay [4], 3.7 µM (active); in assay [5], 31.6 µM (active); in [6], 149 µM (active).

As to `C=C(C)C(=O)OCC(C)C`, the outcome in assay [1], in assay [2], in assay [3], in [4], in assay [5] and in assay [6] was inactive. Moreover, the result in assay [7], in [8], in assay [9], in assay [10], in assay [12] and in assay [13] was inactive. Further, the result in assay [14], in assay [15], in [16], in assay [17], in assay [19] and in [18] was inactive.

Consider `FC(F)(F)C(=NOCC1OCCO1)c1ccc(Cl)cc1`, for which the call in assay [1], in assay [2], in [3], in assay [5], in assay [6] and in assay [7] was inactive. The molecule was classed as inactive in [9], in assay [10], in assay [11], in assay [12], in assay [20] and in [13]. Besides, the outcome in [14], in assay [16], in assay [19] and in [18] was inactive. The AC50 in [4] is 38.1 µM (active); in assay [8], 150 µM (active).

Turning to `O=S(=O)(Oc1ccc(Cl)cc1Cl)c1ccccc1`, the result in assay [1], in assay [2], in assay [5], in [6], in assay [7] and in [9] was inactive. Also, the molecule was classed as inactive in assay [10], in [12], in assay [20], in assay [13], in assay [15] and in [16]. Moreover, the call in [17] and in assay [18] was inactive. Further, the AC50 in assay [3] is 46.7 µM (active); in assay [4], 48.8 µM (active); in assay [8], 61.4 µM (active); in [14] it was 7.97 µM (active).

`CC(C)(Oc1ccc(C2CC2(Cl)Cl)cc1)C(=O)O` (stereo not given): the molecule was classed as inactive in assay [1], in assay [2], in assay [3], in assay [4], in assay [5] and in assay [6]. Moreover, the outcome in assay [7], in assay [8], in assay [9], in assay [10], in assay [11] and in assay [12] was inactive. Also, the molecule was classed as inactive in [20], in assay [13], in assay [14], in assay [17], in assay [19] and in assay [18].

The values are drawn from PubChem BioAssay (EPA / NIEHS).
